# Reference: ChEMBL document CHEMBL3988442, “University of Dundee, Small-Polar-MMV Screening Library” (2021)
# For some assays here: Results with a measured potency or affinity are listed apart.
# Experiments:
# Design in all cases: scale not given: direction of the effect not stated beside the values
# [1] = biological target: Protein translocase subunit SecA (Escherichia coli (strain K12)) (UniProt P10408); assay: Assay to Identify E. coli SecA ATPase Inhibitors; format: functional; conditions: 30 µM
# [2] = biological target: T1, Ubiquitin-activating enzyme e1, putative (Leishmania donovani (strain BPK282A1)) (UniProt E9BSI1); assay: Leishmania donovani Ubiquitin Activating Enzyme (LdE1); format: functional; conditions: 30 µM
# T1 sequence (whole entry): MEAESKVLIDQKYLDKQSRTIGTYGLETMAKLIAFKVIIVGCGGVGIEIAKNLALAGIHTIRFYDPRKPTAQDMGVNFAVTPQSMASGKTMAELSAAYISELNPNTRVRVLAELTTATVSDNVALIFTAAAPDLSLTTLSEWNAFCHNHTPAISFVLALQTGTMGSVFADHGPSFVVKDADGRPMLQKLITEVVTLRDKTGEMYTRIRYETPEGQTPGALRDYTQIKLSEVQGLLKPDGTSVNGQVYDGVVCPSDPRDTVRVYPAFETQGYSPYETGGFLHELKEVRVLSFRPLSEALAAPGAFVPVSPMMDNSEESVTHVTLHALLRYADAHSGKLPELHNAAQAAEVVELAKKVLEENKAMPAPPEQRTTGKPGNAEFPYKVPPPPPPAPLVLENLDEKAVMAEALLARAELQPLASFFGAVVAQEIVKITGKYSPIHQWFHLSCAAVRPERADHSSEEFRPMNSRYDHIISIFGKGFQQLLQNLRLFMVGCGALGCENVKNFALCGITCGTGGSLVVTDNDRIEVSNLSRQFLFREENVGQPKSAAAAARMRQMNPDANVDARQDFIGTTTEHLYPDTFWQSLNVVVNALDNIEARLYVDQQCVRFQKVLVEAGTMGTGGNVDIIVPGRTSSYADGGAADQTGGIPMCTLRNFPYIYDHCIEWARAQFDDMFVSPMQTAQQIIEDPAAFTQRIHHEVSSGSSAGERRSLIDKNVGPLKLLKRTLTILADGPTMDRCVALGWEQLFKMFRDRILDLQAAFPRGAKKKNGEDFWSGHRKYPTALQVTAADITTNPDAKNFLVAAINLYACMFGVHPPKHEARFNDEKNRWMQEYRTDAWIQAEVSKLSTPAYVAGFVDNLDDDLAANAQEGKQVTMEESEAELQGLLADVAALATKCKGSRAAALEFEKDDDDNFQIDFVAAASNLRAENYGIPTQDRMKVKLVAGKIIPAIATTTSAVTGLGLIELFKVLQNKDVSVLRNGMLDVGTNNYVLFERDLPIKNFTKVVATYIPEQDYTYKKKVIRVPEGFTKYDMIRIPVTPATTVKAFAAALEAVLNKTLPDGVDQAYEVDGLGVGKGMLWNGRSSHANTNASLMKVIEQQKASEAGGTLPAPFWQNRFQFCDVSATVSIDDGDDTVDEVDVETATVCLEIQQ
# [3] = biological target: AMP-activated protein kinase, AMPK (Homo sapiens) (UniProt P54646+O43741+P54619+Q9UGJ0+Q9Y478+Q13131+Q9UGI9); assay: AMP-dependent Kinase enzyme assay. An in vitro enzyme assay that detects ADP turnover that is directly proportional to AMPK activity. This uses naive AMPK that is activated during the assay with MK-8722; format: functional; conditions: 30 µM
# [4] = biological target: Sialic acid-binding Ig-like lectin 9 (Homo sapiens) (UniProt Q9Y336); assay: Hs-Siglec9 ALPHAscreen SOP 20170721; conditions: 10 µM
# Trypanosoma cruzi = assay: Trypanosoma cruzi phosphomannomutase and mannose-1-phosphate guanylyltransferase assay; format: functional; conditions: 10 µM
# [5] = biological target: T2, Arginase-2, mitochondrial (Homo sapiens) (UniProt P78540); assay: in vitro enzyme assay to detect the production of urea directly proportional to the activity of Arginase II; format: functional; conditions: 33.3 µM; note: in the data most compounds retested in dose-response had high values
# T2 sequence (whole entry): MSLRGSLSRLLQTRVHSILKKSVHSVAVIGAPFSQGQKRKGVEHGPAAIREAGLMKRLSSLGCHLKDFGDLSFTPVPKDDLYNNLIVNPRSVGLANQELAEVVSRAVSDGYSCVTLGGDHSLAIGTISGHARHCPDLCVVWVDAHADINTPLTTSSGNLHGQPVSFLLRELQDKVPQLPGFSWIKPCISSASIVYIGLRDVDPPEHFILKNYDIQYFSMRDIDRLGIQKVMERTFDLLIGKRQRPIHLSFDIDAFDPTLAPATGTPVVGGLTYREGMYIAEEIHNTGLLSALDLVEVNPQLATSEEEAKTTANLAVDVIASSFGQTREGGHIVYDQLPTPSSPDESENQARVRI
# [6] = biological target: T3, Proteasome subunit beta (Trypanosoma cruzi) (UniProt O96673); assay: Trypanosoma cruzi proteasome chymotrypsin-like activity (TcProtChymo) assay.; note: in the data most compounds retested in dose-response had high values; format: functional; conditions: 9.37 µM
# T3 sequence (whole entry): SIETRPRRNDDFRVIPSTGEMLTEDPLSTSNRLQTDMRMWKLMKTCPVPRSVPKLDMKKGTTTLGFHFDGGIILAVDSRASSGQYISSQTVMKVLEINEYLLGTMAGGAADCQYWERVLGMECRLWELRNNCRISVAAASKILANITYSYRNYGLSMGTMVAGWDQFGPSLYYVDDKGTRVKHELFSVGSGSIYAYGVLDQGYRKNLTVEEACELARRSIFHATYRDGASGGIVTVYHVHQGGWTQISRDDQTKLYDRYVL
# Homo sapiens = species on record: Homo sapiens; assay: To identify inhibition of the IFN signalling (Jak-Stat) pathway via expression of an eGFP reporter gene under the control of an IFN-stimulated response element (ISRE) containing MxA promoter.; format: functional; conditions: 30 µM
# [7] = biological target: T4, Tyrosyl-tRNA synthetase, putative (Trypanosoma cruzi (strain CL Brener)) (UniProt Q4DSP6); assay: Trypanosoma cruzi tyrosyl tRNA synthetase (TcYRS) _High Tyrosine SOP; format: functional; conditions: 30 µM; note: in the data most compounds retested in dose-response had high values
# T4 sequence (whole entry): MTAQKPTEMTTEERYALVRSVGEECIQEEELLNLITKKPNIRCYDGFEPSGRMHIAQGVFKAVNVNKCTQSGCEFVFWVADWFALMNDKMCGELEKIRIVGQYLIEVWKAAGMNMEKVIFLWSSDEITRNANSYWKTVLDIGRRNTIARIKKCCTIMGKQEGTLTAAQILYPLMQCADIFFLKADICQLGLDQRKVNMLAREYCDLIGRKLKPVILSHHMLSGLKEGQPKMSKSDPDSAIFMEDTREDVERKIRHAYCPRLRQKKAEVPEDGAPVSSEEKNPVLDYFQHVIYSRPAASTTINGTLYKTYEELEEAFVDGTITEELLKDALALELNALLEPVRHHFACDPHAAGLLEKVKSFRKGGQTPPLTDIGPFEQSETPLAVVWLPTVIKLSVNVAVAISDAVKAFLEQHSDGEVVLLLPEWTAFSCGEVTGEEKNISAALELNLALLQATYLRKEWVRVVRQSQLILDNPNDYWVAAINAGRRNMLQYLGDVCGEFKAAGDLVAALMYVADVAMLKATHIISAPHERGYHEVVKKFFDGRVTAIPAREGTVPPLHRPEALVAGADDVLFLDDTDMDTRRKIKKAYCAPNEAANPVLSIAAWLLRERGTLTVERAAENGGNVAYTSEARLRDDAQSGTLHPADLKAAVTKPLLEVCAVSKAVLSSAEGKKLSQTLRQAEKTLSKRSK
# [8] = biological target: T4, Tyrosyl-tRNA synthetase, putative (Trypanosoma cruzi (strain CL Brener)); assay: Trypanosoma cruzi tyrosyl tRNA synthetase (TcYRS) SOP; format: functional; conditions: 30 µM
# [9] = biological target: Chromo domain-containing protein 1 (Saccharomyces cerevisiae (strain ATCC 204508 / S288c) (Baker's yeast)) (UniProt P32657); assay: ScCHD-1 Enzyme Inhibition Assay; format: functional; conditions: 30 µM; note: in the data most compounds retested in dose-response had high values
# Chain of Chromo domain-containing protein 1 (Saccharomyces cerevisiae (strain ATCC 204508 / S288c) (Baker's yeast)) (P32657 whole entry, the tested form may be a part): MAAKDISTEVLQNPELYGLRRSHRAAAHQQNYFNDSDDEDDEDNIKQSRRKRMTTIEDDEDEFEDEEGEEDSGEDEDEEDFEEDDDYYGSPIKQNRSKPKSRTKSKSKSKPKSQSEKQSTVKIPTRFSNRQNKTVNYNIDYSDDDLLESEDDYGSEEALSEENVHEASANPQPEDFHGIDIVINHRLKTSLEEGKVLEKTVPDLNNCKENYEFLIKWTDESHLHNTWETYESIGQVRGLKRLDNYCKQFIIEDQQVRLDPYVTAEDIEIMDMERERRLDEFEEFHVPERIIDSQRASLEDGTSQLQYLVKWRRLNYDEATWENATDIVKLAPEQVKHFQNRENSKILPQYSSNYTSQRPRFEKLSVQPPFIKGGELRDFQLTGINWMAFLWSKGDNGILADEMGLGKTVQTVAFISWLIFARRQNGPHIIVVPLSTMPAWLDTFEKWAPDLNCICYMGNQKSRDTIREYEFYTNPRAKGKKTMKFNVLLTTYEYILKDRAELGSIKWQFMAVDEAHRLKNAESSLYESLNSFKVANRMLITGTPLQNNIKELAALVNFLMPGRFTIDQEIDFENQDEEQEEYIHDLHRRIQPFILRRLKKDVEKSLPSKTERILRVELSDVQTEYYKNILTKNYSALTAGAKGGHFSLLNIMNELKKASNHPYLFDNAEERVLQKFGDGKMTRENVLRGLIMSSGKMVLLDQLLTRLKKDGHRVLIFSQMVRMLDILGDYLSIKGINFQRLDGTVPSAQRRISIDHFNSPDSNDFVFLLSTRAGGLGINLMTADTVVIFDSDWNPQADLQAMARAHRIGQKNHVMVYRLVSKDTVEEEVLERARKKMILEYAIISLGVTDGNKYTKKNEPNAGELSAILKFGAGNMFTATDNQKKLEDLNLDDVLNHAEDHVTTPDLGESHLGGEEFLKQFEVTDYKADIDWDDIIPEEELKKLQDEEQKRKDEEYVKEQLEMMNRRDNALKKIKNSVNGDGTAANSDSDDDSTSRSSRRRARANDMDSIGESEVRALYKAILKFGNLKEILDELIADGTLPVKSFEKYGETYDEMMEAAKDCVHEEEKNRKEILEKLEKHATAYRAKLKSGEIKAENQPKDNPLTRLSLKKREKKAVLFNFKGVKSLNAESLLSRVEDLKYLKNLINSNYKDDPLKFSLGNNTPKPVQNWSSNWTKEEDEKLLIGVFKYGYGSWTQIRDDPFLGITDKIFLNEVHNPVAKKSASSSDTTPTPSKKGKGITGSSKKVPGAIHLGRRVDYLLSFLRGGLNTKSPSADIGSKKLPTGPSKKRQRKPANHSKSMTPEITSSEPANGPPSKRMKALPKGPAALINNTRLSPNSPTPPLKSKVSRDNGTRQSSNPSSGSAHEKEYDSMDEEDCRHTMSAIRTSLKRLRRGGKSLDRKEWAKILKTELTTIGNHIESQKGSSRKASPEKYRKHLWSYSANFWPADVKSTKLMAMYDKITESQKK
# Chain of Protein translocase subunit SecA (Escherichia coli (strain K12)) (P10408 whole entry): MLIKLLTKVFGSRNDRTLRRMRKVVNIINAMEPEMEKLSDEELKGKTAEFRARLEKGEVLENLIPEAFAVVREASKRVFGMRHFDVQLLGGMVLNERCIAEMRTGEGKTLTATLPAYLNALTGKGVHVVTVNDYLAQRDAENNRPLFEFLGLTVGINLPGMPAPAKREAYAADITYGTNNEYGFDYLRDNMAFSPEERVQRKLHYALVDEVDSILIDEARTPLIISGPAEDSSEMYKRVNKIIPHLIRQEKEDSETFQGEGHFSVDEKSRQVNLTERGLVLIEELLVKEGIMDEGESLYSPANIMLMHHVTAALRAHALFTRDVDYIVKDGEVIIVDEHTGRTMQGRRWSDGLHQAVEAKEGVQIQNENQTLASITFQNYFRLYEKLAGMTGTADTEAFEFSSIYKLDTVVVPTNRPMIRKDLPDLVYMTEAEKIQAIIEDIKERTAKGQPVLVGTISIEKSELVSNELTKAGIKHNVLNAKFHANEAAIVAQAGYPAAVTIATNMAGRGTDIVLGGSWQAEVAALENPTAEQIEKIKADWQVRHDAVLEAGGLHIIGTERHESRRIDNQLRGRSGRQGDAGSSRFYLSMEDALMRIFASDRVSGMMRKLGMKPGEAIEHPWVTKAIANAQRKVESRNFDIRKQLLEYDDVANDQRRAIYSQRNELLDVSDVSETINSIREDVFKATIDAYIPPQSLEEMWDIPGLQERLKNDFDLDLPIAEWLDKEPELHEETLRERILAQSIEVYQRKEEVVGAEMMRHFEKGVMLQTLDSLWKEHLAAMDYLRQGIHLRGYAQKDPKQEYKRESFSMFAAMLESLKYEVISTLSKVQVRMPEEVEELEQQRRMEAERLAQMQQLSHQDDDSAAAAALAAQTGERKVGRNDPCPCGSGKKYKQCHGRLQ
# Chain of Sialic acid-binding Ig-like lectin 9 (Homo sapiens) (Q9Y336 whole entry): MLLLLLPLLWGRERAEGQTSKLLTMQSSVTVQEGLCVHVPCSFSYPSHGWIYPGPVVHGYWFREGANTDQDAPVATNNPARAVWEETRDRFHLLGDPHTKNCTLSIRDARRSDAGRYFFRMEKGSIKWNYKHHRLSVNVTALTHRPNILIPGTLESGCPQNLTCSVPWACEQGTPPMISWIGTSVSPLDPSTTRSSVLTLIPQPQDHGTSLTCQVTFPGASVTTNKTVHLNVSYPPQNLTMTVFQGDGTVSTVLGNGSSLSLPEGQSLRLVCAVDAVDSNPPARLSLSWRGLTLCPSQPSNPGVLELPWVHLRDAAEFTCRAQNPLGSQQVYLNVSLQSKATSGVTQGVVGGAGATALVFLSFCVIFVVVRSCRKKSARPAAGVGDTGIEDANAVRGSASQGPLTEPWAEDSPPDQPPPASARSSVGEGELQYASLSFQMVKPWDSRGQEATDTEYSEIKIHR
SMILES,Percent Effect [1] [%],Percent Effect [2] [%],Percent Effect [3] [%],Percent Effect [4] [%],Percent Effect (Trypanosoma cruzi) [%],Percent Effect [5] [%],Percent Effect [6] [%],Percent Effect (Homo sapiens) [%],Percent Effect [7] [%],Percent Effect [8] [%],Percent Effect [9] [%]
CN(Cc1ccsc1)C(=O)c1cc2c([nH]c1=O)CCCC2=O,-3.09,13.5,-2.3,9.82,-2.32,-0.185,16.5,3,4.95,18.3,-6.06
CC1CN(C(=O)NCCCn2cncn2)CCO1 (configuration not stated),-2.77,7.89,1.46,3.56,-2.82,5.75,2.84,-1.05,5.39,7.32,-1.67
CN(C)CC1CN(CCOc2cccc(C#N)c2)CCO1 (configuration not stated),-2.7,-5.26,-2.16,-5.38,-4.95,5.75,-8.71,-3.58,1.48,3.7,4.04
CC(C)OCCN1CCN(C(=O)c2cccc(CC#N)c2)CC1,-0.779,18.2,-4.35,-10.2,-8.99,4.27,11.2,18.6,4.85,9.76,-7.58
CN1CCOC(CN(C(=O)CC2CCCC2)c2nccs2)C1 (configuration not stated),-0.692,0,6.23,8.01,0.464,-4.25,-2.69,7.78,-3.96,-6.1,2.72
Cc1cc(CN(Cc2cccs2)CC2CCCO2)no1 (configuration not stated),-4.05,1.27,10.8,3.07,-1.33,4.95,6,6.19,-5.21,0,16.7
O=C(c1ccc2c(c1)CCCC2)N1CCOCC1c1ncon1 (configuration not stated),-2.2,5.41,-9.67,7.55,2.17,-5.61,9.37,5.93,3.45,13.6,-8.29
CN(CC(=O)N(C)C1CCCCC1)C1CCc2ccccc21 (configuration not stated),-3.95,7.89,6.4,-4.14,-7.14,3.45,7.35,15.2,2.45,9.76,-6.2
CC(C(=O)N1CCN(c2cnccn2)CC1)n1cncn1 (configuration not stated),-0.0716,1.27,4.88,1.64,-4,7.53,8.23,11.1,3.12,10.1,-8.39
O=C(CCN1CCCC1C1CCCCC1)N1CCc2sccc2C1 (configuration not stated),-3.42,-48.6,11.2,-0.447,5.75,-5.21,-0.18,-25.7,14.3,11.1,10.3
COCCc1noc(CNC2CCc3nc(C(C)C)nn3C2)n1 (configuration not stated),-1.47,2.6,8.06,-4.34,-1.27,-2.74,6.39,17.2,0.952,0,-13.7
CCc1cccc(NS(=O)(=O)c2cc3c(c(C(=O)O)c2)OCCO3)c1,-5.6,1.27,-5.84,0.409,-1.33,-0.645,20.9,-2.39,-7.29,-7.59,-30.6
CC(C)c1ccc(OCCC(=O)N2CCC(CC(N)=O)CC2)cc1,-3.21,5.26,5.06,6.24,6.58,-2.68,11,5.75,4.41,12.2,-9.8
O=C(NC1CCS(=O)(=O)C1)N1CCN(c2cnccn2)CC1 (configuration not stated),-3.53,24.3,-10.3,4.95,1.58,-3.14,11.1,15.6,4.95,6.1,-6.05
CCCC(=O)Nc1sc(C(=O)OCC)c(C)c1C#N,0.0516,7.79,24.2,-8.77,-5.42,8.39,10.4,-0.547,1.06,16.7,-3.68
CCC(O)CNC(=O)C1(N(C)Cc2ccccc2)Cc2ccccc2C1 (configuration not stated),-4.2,2.67,3.26,-1.75,-2.63,3.12,8.72,-26.6,1.64,8.64,-5.97
CC(C)n1ccnc1CN1CCCN(C(=O)CC2C=CCC2)CC1 (configuration not stated),-5.72,-1.27,12.6,-5.19,-3.18,-6.67,17.8,9.57,-2.08,-5.06,-12.8
CCc1csc(C2CCCN(C(=O)c3ccnc(N(C)C)c3)C2)n1 (configuration not stated),-1.95,13.2,0.891,-9.58,4.58,-3.55,7.77,41.7,4.25,13,-4.33
CC(C)C(=O)N1CCN(C(=O)c2cc(C(C)C)on2)[C@H]2CS(=O)(=O)C[C@H]21,-2.71,18.1,-7.12,11.2,3.4,7.06,17.5,13.2,0,7.69,-5.25
O=C(CCc1nccs1)N1CCN(c2ncccn2)CC1,-10.4,-7.79,-1.74,-4.24,7.93,-0.632,9.3,1.03,5.71,18.8,-11
Cc1c[nH]cc1C(=O)N1CCN(Cc2nc(C(C)C)no2)CC1,-5.12,8.11,-5.14,9.52,-3.81,-2.77,-3.05,17.2,2.97,11,1.56
CC(C)Cc1cc(C(=O)N2CCCC(n3cncn3)C2)[nH]n1 (configuration not stated),-1.38,11.4,6.88,-0.206,1.33,10.1,2.4,0.485,5.21,12.7,-22.3
